A short description of test [1]: ATG_DR4_LXR_CIS: Attagene CIS-FACTORIAL HepG2 Assay for human Liver X Receptor (LXR), DR4 submotif (AID 2282929). As to conditions: HepG2 Attagene DR4 cis-reporter, mRNA transcription; AC50: actives raise or lower the signal unless noted; outcome: actives raise or lower the signal unless noted. The procedure, abridged: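 After transient transfection with multiplexed cis-promoter reporter units, HepG2 cells received test chemicals for 24 h. Reporter mRNA induction, detected by fluorescence after RT-PCR and capillary electrophoresis, was scored relative to DMSO.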

In test [2] the target is Aryl hydrocarbon receptor (Homo sapiens) (UniProt P35869). The test can be described thus: ATG_Ahr_CIS: Attagene CIS-FACTORIAL HepG2 Assay for human Aryl Hydrocarbon Receptor (Ahr) (AID 2282930). As to conditions: HepG2 AhR cis-factorial reporter transcription; actives raise or lower the signal. The procedure, abridged:
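Reporter mRNA levels, quantified by RT-PCR and fluorescent capillary electrophoresis, reflect endogenous AhR transcriptional activity in HepG2 cells carrying transfected cis-promoter reporter constructs. Readout at 24 h post-dose; gain or loss fitted against DMSO baseline.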

A short description of test [3]: ATG_AP_1_CIS: Attagene CIS-FACTORIAL HepG2 Assay for human Activator Protein 1 (AP-1) (AID 2282931). As to conditions: HepG2 Attagene cis-factorial AP-1 reporter mRNA; actives raise or lower the signal. The procedure, abridged:
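After 24 h incubation with test chemical, RNA from transfected HepG2 cells was reverse-transcribed, amplified, fluorescently labelled and digested before capillary electrophoresis. Reporters were driven by cis-regulatory promoters; activity fitted bidirectionally versus DMSO.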

The nature of test [4]: ATG_AP_2_CIS: Attagene CIS-FACTORIAL HepG2 Assay for human Activator Protein 2 (AP-2) (AID 2282932). As to conditions: HepG2 AP-2 cis-reporter, Attagene transcription factor profiling; AC50: actives raise or lower the signal unless noted; outcome: actives raise or lower the signal unless noted. In a few lines: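 Transiently transfected HepG2 cells are exposed to chemical for 24 h. Reporter transcripts are then measured as fluorescence following RT-PCR and capillary separation, and gain- or loss-of-signal is fitted relative to DMSO.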

Test [5] is described as follows: ATG_BRE_CIS: Attagene CIS-FACTORIAL HepG2 Assay for human Bone Morphogenetic Protein (BMP) Response Element (BRE) (AID 2282933). The following applies: HepG2 BMP response element reporter, Attagene transcription factor profiling; actives raise or lower the signal. The procedure, abridged:
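Endogenous transcription factor activity at a BMP response element was monitored in transfected HepG2 cells 24 h after dosing. Fluorescent RT-PCR products were resolved by capillary electrophoresis, and activity was fitted in both directions versus DMSO.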

The target in test [6] is Retinoic acid receptor alpha (Homo sapiens) (UniProt P10276). The test can be described thus: ATG_DR5_RAR_CIS: Attagene CIS-FACTORIAL HepG2 Assay for human Retinoic Acid Receptor Alpha (RARE), DR5 submotif (AID 2282934). The following applies: HepG2 Attagene cis-factorial RARE DR5 reporter, mRNA; actives raise or lower the signal. The procedure, abridged: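 Reporter transcripts from a DR5-regulated unit, measured via RT-PCR plus capillary electrophoresis, reflect endogenous RAR activity in transiently transfected human HepG2 liver cells. Exposure lasted 24 h; gain or loss of signal scored against DMSO.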
Retinoic acid receptor alpha (Homo sapiens), sequence (P10276 whole entry, looked up): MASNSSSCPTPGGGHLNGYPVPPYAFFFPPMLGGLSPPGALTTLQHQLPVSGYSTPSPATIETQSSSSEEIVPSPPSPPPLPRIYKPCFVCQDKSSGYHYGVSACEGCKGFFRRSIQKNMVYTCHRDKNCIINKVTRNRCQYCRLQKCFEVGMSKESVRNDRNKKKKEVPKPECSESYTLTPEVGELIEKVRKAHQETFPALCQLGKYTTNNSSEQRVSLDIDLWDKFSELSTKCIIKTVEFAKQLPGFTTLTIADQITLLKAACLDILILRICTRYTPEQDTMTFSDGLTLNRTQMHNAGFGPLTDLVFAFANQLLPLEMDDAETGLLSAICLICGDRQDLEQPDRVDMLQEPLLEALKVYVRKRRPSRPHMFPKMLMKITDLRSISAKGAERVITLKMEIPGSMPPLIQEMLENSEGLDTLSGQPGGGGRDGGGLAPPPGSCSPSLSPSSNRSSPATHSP

In test [7] the target is Transcription factor E2F1 (Homo sapiens) (UniProt Q01094). The test is described as follows: ATG_E2F_CIS: Attagene CIS-FACTORIAL HepG2 Assay for human E2F Transcription Factor 1 (AID 2282935). As to conditions: HepG2 Attagene cis-reporter, E2F reporter RNA transcripts; actives raise or lower the signal. The procedure, abridged: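 Fluorescent RT-PCR products, digested with HpaI for 2 h at 37 C, are separated by capillary electrophoresis. Source RNA comes from transfected HepG2 cultures treated for 24 h.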
Transcription factor E2F1 (Homo sapiens), sequence (Q01094 whole entry, looked up): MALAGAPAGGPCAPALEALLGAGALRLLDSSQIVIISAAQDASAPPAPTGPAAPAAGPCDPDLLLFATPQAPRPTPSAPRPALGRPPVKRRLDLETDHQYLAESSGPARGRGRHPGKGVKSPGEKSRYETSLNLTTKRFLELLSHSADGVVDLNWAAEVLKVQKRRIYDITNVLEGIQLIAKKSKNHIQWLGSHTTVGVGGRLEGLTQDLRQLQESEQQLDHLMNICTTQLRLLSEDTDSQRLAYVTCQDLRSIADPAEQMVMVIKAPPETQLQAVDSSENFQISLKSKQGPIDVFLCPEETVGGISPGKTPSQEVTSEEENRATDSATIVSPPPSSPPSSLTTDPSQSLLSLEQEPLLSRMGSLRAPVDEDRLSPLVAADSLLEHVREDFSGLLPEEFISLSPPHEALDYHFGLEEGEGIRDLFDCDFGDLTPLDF

Test [8] is described as follows: ATG_E_Box_CIS: Attagene CIS-FACTORIAL HepG2 Assay for human Enhancer Box (E-box) (AID 2282936). As to conditions: HepG2 E-box cis-reporter transcription, actives raise or lower the signal. The procedure, abridged:
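Fluorescent reporter fragments separated by capillary electrophoresis gave the signal; mRNA came from HepG2 cells transfected with cis-element reporters and treated 24 h. Curves fitted bidirectionally relative to DMSO controls.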

A short description of test [9]: ATG_M_61_CIS: Attagene CIS-FACTORIAL HepG2 Assay for M61 Transcription Factor (Internal Marker) (AID 2282937). As to conditions: HepG2 Attagene CIS-FACTORIAL M61 internal marker reporter; actives raise or lower the signal. The procedure, abridged:
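Using transiently transfected HepG2 liver cells, reporter transcript levels were assessed 24 h post-dosing by RT-PCR and capillary electrophoresis. Changes in either direction were fitted relative to DMSO controls.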

Test [10] can be described thus: ATG_EGR_CIS: Attagene CIS-FACTORIAL HepG2 Assay for human Early Growth Response 1 (EGR1) (AID 2282938). As to conditions: HepG2 Attagene CIS-FACTORIAL EGR reporter mRNA; actives raise or lower the signal. In a few lines: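 Fluorescent capillary-electrophoresis signal of reporter cDNA fragments serves as read-out. HepG2 cells bear transiently transfected cis-promoter reporter units and are exposed 24 h; gain- or loss-of-signal is fitted against DMSO.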

Test [11] in a line: ATG_M_19_CIS: Attagene CIS-FACTORIAL HepG2 Assay for M19 Transcription Factor (Internal Marker) (AID 2282939). As to conditions: HepG2 Attagene CIS-FACTORIAL M19 internal marker reporter; actives raise or lower the signal. The procedure, abridged: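 Background-control endpoint from a multiplexed HepG2 reporter panel. Cells carrying cis-regulated reporter constructs are treated 24 h, then reporter transcripts are amplified, fluorescently labelled and sized by capillary electrophoresis. DMSO defines baseline.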

The nature of test [12]: ATG_ERE_CIS: Attagene CIS-FACTORIAL HepG2 Assay for Estrogen Response Element (ERE) (AID 2282940). As to conditions: HepG2 ERE cis-reporter, Attagene RNA transcript; actives raise or lower the signal. In a few lines: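 Cells used were human hepatoma HepG2, transfected with multiple reporter transcription units under cis-regulatory promoters. Reporter mRNA, read 24 h post-dosing via fluorescent RT-PCR products on capillary electrophoresis, was fitted bidirectionally relative to DMSO.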

Test [13] can be described thus: ATG_Ets_CIS: Attagene CIS-FACTORIAL HepG2 Assay for human Erythroblast Transformation Specific (ETS) (AID 2282941). The following applies: HepG2 ETS cis-reporter transcription; AC50: actives raise or lower the signal unless noted; outcome: actives raise or lower the signal unless noted. In a few lines:
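RT-PCR/capillary electrophoresis fluorescence read-out of reporter mRNA; HepG2 transient multi-reporter transfection; 24 h compound exposure; gain or loss of signal fitted bidirectionally relative to DMSO.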

For test [14], the target named is Hepatocyte nuclear factor 3-beta (Homo sapiens) (UniProt Q9Y261). The test is described as follows: ATG_FoxA2_CIS: Attagene CIS-FACTORIAL HepG2 Assay for human Forkhead box A2 (FOXA2) (AID 2282942). The following applies: HepG2 cis-reporter transcription factor activity, 24 h; actives raise or lower the signal. In a few lines:
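Fluorescence signal of reporter cDNA fragments, separated by capillary electrophoresis, reflects endogenous transcription factor activity in transfected HepG2 after 24 h. Both increases and decreases fitted against DMSO.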

Test [15] in a line: ATG_FoxO_CIS: Attagene CIS-FACTORIAL HepG2 Assay for human Forkhead box O (FoxO) (AID 2282943). As to conditions: HepG2 Attagene cis-reporter, FoxO element, mRNA; actives raise or lower the signal. In a few lines: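 Endogenous transcription factor activity read from multiplexed cis-promoter reporter transcripts in transiently transfected HepG2, 24 h after dosing. Reporter RNA measured via RT-PCR plus capillary electrophoresis of FAM-labeled products; gain or loss relative to DMSO.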

Test [16] is described as follows: ATG_GATA_CIS: Attagene CIS-FACTORIAL HepG2 Assay for human GATA Binding Protein (AID 2282944). The following applies: HepG2 GATA cis-element reporter, Attagene multiplex mRNA; actives raise or lower the signal. The procedure, abridged:
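Endogenous transcription factor activity was captured through cis-promoter-driven reporters in transfected HepG2 cells. After 24 h exposure, reporter transcripts were quantified by RT-PCR with fluorescent capillary electrophoresis, and responses fitted both directions against DMSO.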

The nature of test [17]: ATG_GLI_CIS: Attagene CIS-FACTORIAL HepG2 Assay for human Zinc Finger Protein GLI1 (AID 2282945). The following applies: HepG2, Attagene cis-factorial reporter mRNA, GLI element; actives raise or lower the signal. In a few lines:
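Bidirectional curve fits relative to DMSO, using reporter mRNA levels from RT-PCR plus capillary electrophoresis. Cells were HepG2 transiently carrying cis-regulated reporter constructs, harvested 24 h after dosing.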

For test [18], the target named is Bile acid receptor (Homo sapiens) (UniProt Q96RI1). The test can be described thus: ATG_IR1_CIS: Attagene CIS-FACTORIAL HepG2 Assay for human Nuclear Receptor Subfamily 1 Group H Member 4 (NR1H4), IR1 submotif (AID 2282946). The following applies: IR1 reporter transcription, actives raise or lower the signal. The procedure, abridged: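 HepG2 cells transiently transfected with multiplexed cis-element reporter units read endogenous transcription factor activity. After 24 h compound exposure, reporter mRNA was quantified by RT-PCR, fluorescent labelling, HpaI digestion and capillary electrophoresis; bidirectional fitting versus DMSO baseline.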
Bile acid receptor (Homo sapiens), sequence (Q96RI1 whole entry, looked up): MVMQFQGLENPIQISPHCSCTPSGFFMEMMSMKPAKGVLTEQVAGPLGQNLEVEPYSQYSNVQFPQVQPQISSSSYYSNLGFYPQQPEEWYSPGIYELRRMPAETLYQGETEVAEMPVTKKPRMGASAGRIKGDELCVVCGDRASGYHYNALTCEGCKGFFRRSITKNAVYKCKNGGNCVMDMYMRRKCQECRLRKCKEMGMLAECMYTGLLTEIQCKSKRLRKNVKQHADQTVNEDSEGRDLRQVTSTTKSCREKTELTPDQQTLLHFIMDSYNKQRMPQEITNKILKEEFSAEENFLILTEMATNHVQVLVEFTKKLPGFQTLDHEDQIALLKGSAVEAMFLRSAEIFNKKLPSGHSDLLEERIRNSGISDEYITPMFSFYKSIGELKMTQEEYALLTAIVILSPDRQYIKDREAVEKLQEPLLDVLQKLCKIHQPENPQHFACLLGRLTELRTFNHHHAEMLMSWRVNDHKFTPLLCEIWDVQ

The nature of test [19]: ATG_GRE_CIS: Attagene CIS-FACTORIAL HepG2 Assay for human Glucocorticoid Response Elements (GRE) (AID 2282947). The following applies: HepG2 GRE cis-reporter, Attagene multiplex mRNA; AC50: actives raise or lower the signal unless noted; outcome: actives raise or lower the signal unless noted. In a few lines:
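Multiplexed cis-reporter mRNA induction, HepG2, 24 h post-dose. RT-PCR, FAM-labelled, HpaI-digested amplicons by CE. Bidirectional fit vs DMSO.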

Test [20] is described as follows: ATG_ISRE_CIS: Attagene CIS-FACTORIAL HepG2 Assay for human Interferon Regulatory Factor 1 (IRF1) binding to an Interferon-Stimulated Response Element (ISRE) (AID 2282948). As to conditions: HepG2 ISRE cis-reporter (Attagene), mRNA transcription readout; actives raise or lower the signal. The procedure, abridged:
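Read-out: fluorescent RT-PCR products resolved by capillary electrophoresis, reporting endogenous transcription factor activity via ISRE-driven reporter mRNA in transfected HepG2 cells dosed for 24 h; gain or loss fitted relative to DMSO.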

Values joined by “and” are separate entries in the source; they are usually repeats but may differ in a detail not shown here. Equal entries are not always repeated. Some structures have more than one record in an assay (separate samples or runs), and their calls can disagree. Active and inactive are the calls of the source. How the source made its calls: active means hit-call score of the fitted dose curve at least 0.9, where 1 is the maximum; inactive means score below 0.9.

Aryl hydrocarbon receptor (Homo sapiens), sequence (P35869 whole entry, looked up): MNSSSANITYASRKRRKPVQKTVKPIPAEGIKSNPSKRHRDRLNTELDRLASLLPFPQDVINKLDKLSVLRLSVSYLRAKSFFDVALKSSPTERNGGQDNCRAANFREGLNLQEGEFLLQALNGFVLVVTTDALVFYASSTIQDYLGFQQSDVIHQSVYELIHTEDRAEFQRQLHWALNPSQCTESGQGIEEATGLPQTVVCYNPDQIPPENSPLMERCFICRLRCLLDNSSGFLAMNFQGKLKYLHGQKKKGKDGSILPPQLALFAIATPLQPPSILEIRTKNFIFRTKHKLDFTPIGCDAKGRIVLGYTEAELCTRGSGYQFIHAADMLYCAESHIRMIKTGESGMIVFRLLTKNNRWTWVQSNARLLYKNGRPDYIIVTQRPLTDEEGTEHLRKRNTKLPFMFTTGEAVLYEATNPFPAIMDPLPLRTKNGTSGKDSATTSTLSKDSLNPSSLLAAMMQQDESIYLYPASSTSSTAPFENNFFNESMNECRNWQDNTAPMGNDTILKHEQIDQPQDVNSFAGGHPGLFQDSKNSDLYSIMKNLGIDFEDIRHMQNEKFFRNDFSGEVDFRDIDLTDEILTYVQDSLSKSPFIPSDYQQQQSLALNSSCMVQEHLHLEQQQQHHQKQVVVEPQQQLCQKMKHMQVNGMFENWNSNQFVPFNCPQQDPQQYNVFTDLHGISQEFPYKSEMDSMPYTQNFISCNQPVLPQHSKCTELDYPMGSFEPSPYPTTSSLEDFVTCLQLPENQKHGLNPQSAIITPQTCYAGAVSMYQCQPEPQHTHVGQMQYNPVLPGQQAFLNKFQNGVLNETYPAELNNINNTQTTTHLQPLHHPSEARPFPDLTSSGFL
Hepatocyte nuclear factor 3-beta (Homo sapiens), sequence (Q9Y261 whole entry, looked up, the tested form may be a part): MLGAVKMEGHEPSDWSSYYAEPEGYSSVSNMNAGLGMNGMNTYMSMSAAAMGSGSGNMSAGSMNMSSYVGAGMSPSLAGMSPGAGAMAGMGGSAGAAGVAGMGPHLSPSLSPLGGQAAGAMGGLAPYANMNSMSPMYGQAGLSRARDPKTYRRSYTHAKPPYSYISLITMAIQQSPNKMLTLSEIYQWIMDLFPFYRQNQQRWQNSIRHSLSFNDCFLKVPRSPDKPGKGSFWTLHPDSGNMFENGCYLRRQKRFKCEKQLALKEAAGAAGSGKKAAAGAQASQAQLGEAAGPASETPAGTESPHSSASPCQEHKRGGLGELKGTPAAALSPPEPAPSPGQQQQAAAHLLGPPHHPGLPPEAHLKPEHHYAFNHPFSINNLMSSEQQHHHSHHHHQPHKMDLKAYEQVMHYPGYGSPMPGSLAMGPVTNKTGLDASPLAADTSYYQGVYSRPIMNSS

Regarding `CCCCCCCCC(C)=O`, the outcome in test [1], in [2], in test [3], in test [4], in test [5] and in [6] was inactive. In addition, the molecule was classed as inactive in [7], in test [8], in [9], in [10], in test [11] and in test [12]. The molecule was classed as inactive in test [13], in [14], in [15], in test [16], in test [17] and in [18]. The molecule was classed as inactive in test [19] and in test [20].
With `O=C(F)C(F)(F)C(F)(F)C(F)(F)C(=O)F`, the molecule was called inactive in test [1], in test [2], in test [3], in [4], in [5] and in test [6]. In addition, the molecule was called inactive in test [7], in test [8], in test [9], in test [10], in [11] and in [12]. For the same molecule, the result in test [13], in test [14], in test [15], in test [16], in test [17] and in test [18] was inactive. In addition, the outcome in test [19] and in test [20] was inactive.
In general, AC50 refers to the midpoint of the concentration-response curve, whichever way the signal moves. Turning to `CCCCCCCCCCCC(=O)NCCCN(C)C`, the result in test [1], in test [2], in [3], in test [4], in [6] and in [7] was inactive. For the same molecule, the result in test [8], in test [9], in test [11], in [12], in test [13] and in [14] was inactive. The molecule was classed as inactive in test [17]. Moreover, the AC50 in [5] was 17.6 µM (active); in [10], 20.3 µM (active); in test [15], 20.3 µM (active); in [16], 17.2 µM (active); in test [18], 16.4 µM (active); in test [19], 14.9 µM (active). For the same molecule, the AC50 in test [20] was 16.9 µM (active).
On to `c1cnc2c(c1)ccc1cccnc12`, for which the molecule was classed as inactive in test [1], in [2], in test [3], in [4], in [5] and in test [6]. For the same molecule, the outcome in test [7], in test [9], in [10], in test [11], in test [13] and in test [14] was inactive. For the same molecule, the result in test [15], in test [16] and in test [17] was inactive. Also, the AC50 is 5.84 µM (active) in [4]; 5.67 µM (active) and 3.9 µM (active) in test [8]; 7.67 µM (active) and 7.15 µM (active) in test [20].
Take `CCN(CCC#N)c1ccccc1`: the call in [1], in test [2], in [3], in test [4], in test [5] and in test [6] was inactive. The call in [7], in test [8], in test [9], in [10], in test [11] and in test [12] was inactive. Also, the molecule was classed as inactive in test [13], in test [14], in test [15], in test [16], in test [17] and in test [18]. In addition, the molecule was classed as inactive in test [19] and in test [20].
Turning to `COCN(COC)c1nc(N(COC)COC)nc(N(COC)COC)n1`, the outcome in test [1], in test [2], in test [3], in test [4], in test [5] and in [6] was inactive. The molecule was called inactive in test [7], in test [8], in [9], in [10], in test [11] and in test [13]. For the same molecule, the molecule was classed as inactive in test [14], in test [15], in [16], in test [17], in [18] and in test [19]. In test [20], the result was inactive. Moreover, the AC50 in test [12] is 23.7 µM (active).

The values are drawn from PubChem BioAssay (EPA / NIEHS).
